According to the supplement of paper PMC4466140:

Target: AgAbp1
Assay: SPOT peptide array binding signal intensity (averaged, normalized) (arbitrary units (background-subtracted, floor 0; scale differs between SH3 domains)); higher = stronger binding of the SH3 domain to the peptide
How it was run: (§1)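 Cellulose membranes carried synthetic 15-mer peptides with cysteines swapped for serines. These were incubated overnight at 4°C with 10 μg/ml of GST-fused SH3 domains from four yeast species in TBS-based blocking buffer. Binding signal, detected with anti-GST antibody and quantified in Genespotter, is the normalized, background-subtracted spot intensity averaged over replicates, in arbitrary units specific to each domain.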

Binder | SPOT peptide array binding signal intensity
DRIRMFIRFPKFLLE | 9.5

Target: AgBbc1
Assay: as above
How it was run: as §1

Binder | SPOT peptide array binding signal intensity
DRIRMFIRFPKFLLE | 5

Target: AgBem1-D1
Assay: as above
How it was run: as §1

Binder | SPOT peptide array binding signal intensity
DRIRMFIRFPKFLLE | 153

Target: AgBzz1-D1
Assay: as above
How it was run: as §1

Binder | SPOT peptide array binding signal intensity
DRIRMFIRFPKFLLE | 12

Target: AgBzz1-D2
Assay: as above
How it was run: as §1

Binder | SPOT peptide array binding signal intensity
DRIRMFIRFPKFLLE | 20

Target: AgCyk3
Assay: as above
How it was run: as §1

Binder | SPOT peptide array binding signal intensity
DRIRMFIRFPKFLLE | 5.5

Target: AgFus1
Assay: as above
How it was run: as §1

Binder | SPOT peptide array binding signal intensity
DRIRMFIRFPKFLLE | 524

Target: AgHof1
Assay: as above
How it was run: as §1

Binder | SPOT peptide array binding signal intensity
DRIRMFIRFPKFLLE | 27.5

Target: AgHse1
Assay: as above
How it was run: as §1

Binder | SPOT peptide array binding signal intensity
DRIRMFIRFPKFLLE | 1880

Target: AgLsb1
Assay: as above
How it was run: as §1

Binder | SPOT peptide array binding signal intensity
DRIRMFIRFPKFLLE | 1

Target: AgLsb4
Assay: as above
How it was run: as §1

Binder | SPOT peptide array binding signal intensity
DRIRMFIRFPKFLLE | 105

Target: AgMyo5
Assay: as above
How it was run: as §1

Binder | SPOT peptide array binding signal intensity
DRIRMFIRFPKFLLE | 0.5

Target: AgNbp2
Assay: as above
How it was run: as §1

Binder | SPOT peptide array binding signal intensity
DRIRMFIRFPKFLLE | 278

Target: AgRvs167
Assay: as above
How it was run: as §1

Binder | SPOT peptide array binding signal intensity
DRIRMFIRFPKFLLE | 4.33

Target: AgSho1
Assay: as above
How it was run: as §1

Binder | SPOT peptide array binding signal intensity
DRIRMFIRFPKFLLE | 132

Target: AgSla1-D1-D2
Assay: as above
How it was run: as §1

Binder | SPOT peptide array binding signal intensity
DRIRMFIRFPKFLLE | 236

Target: AgSla1-D3
Assay: as above
How it was run: as §1

Binder | SPOT peptide array binding signal intensity
DRIRMFIRFPKFLLE | 5.5

Target: CaAbp1-D1
Assay: as above
How it was run: as §1

Binder | SPOT peptide array binding signal intensity
DRIRMFIRFPKFLLE | 470

Target: CaAbp1-D2
Assay: as above
How it was run: as §1

Binder | SPOT peptide array binding signal intensity
DRIRMFIRFPKFLLE | 318

Target: CaBbc1
Assay: as above
How it was run: as §1

Binder | SPOT peptide array binding signal intensity
DRIRMFIRFPKFLLE | 22.2

Target: CaBem1-D1
Assay: as above
How it was run: as §1

Binder | SPOT peptide array binding signal intensity
DRIRMFIRFPKFLLE | 27

Target: CaBzz1-D1
Assay: as above
How it was run: as §1

Binder | SPOT peptide array binding signal intensity
DRIRMFIRFPKFLLE | 4

Target: CaBzz1-D2
Assay: as above
How it was run: as §1

Binder | SPOT peptide array binding signal intensity
DRIRMFIRFPKFLLE | 6.75

Target: CaCyk3
Assay: as above
How it was run: as §1

Binder | SPOT peptide array binding signal intensity
DRIRMFIRFPKFLLE | 30.5

Target: CaFus1
Assay: as above
How it was run: as §1

Binder | SPOT peptide array binding signal intensity
DRIRMFIRFPKFLLE | 1830

Target: CaHof1
Assay: as above
How it was run: as §1

Binder | SPOT peptide array binding signal intensity
DRIRMFIRFPKFLLE | 0.5

Target: CaHse1
Assay: as above
How it was run: as §1

Binder | SPOT peptide array binding signal intensity
DRIRMFIRFPKFLLE | 191

Target: CaLsb1
Assay: as above
How it was run: as §1

Binder | SPOT peptide array binding signal intensity
DRIRMFIRFPKFLLE | 0.5

Target: CaLsb4
Assay: as above
How it was run: as §1

Binder | SPOT peptide array binding signal intensity
DRIRMFIRFPKFLLE | 108

Target: CaMyo5
Assay: as above
How it was run: as §1

Binder | SPOT peptide array binding signal intensity
DRIRMFIRFPKFLLE | 42.5

Target: CaNbp2
Assay: as above
How it was run: as §1

Binder | SPOT peptide array binding signal intensity
DRIRMFIRFPKFLLE | 1050

Target: CaRvs167
Assay: as above
How it was run: as §1

Binder | SPOT peptide array binding signal intensity
DRIRMFIRFPKFLLE | 238

Target: CaRvs167-3
Assay: as above
How it was run: as §1

Binder | SPOT peptide array binding signal intensity
DRIRMFIRFPKFLLE | 413

Target: CaSho1
Assay: as above
How it was run: as §1

Binder | SPOT peptide array binding signal intensity
DRIRMFIRFPKFLLE | 1280

Target: CaSla1-D1-D2
Assay: as above
How it was run: as §1

Binder | SPOT peptide array binding signal intensity
DRIRMFIRFPKFLLE | 67

Target: CaSla1-D3
Assay: as above
How it was run: as §1

Binder | SPOT peptide array binding signal intensity
DRIRMFIRFPKFLLE | 182

Target: ScAbp1
Assay: as above
How it was run: as §1

Binder | SPOT peptide array binding signal intensity
DRIRMFIRFPKFLLE | 52.5

Target: ScBbc1
Assay: as above
How it was run: as §1

Binder | SPOT peptide array binding signal intensity
DRIRMFIRFPKFLLE | 1.5

Target: ScBem1-D1
Assay: as above
How it was run: as §1

Binder | SPOT peptide array binding signal intensity
DRIRMFIRFPKFLLE | 3

Target: ScBzz1-D1
Assay: as above
How it was run: as §1

Binder | SPOT peptide array binding signal intensity
DRIRMFIRFPKFLLE | 16

Target: ScBzz1-D2
Assay: as above
How it was run: as §1

Binder | SPOT peptide array binding signal intensity
DRIRMFIRFPKFLLE | 12.5

Target: ScCyk3
Assay: as above
How it was run: as §1

Binder | SPOT peptide array binding signal intensity
DRIRMFIRFPKFLLE | 62

Target: ScFus1
Assay: as above
How it was run: as §1

Binder | SPOT peptide array binding signal intensity
DRIRMFIRFPKFLLE | 601

Target: ScHof1
Assay: as above
How it was run: as §1

Binder | SPOT peptide array binding signal intensity
DRIRMFIRFPKFLLE | 1.25

Target: ScHse1
Assay: as above
How it was run: as §1

Binder | SPOT peptide array binding signal intensity
DRIRMFIRFPKFLLE | 1400

Target: ScLsb1
Assay: as above
How it was run: as §1

Binder | SPOT peptide array binding signal intensity
DRIRMFIRFPKFLLE | ≤ 0

Target: ScLsb2
Assay: as above
How it was run: as §1

Binder | SPOT peptide array binding signal intensity
DRIRMFIRFPKFLLE | ≤ 0

Target: ScLsb3
Assay: as above
How it was run: as §1

Binder | SPOT peptide array binding signal intensity
DRIRMFIRFPKFLLE | 87

Target: ScLsb4
Assay: as above
How it was run: as §1

Binder | SPOT peptide array binding signal intensity
DRIRMFIRFPKFLLE | 19

Target: ScMyo3
Assay: as above
How it was run: as §1

Binder | SPOT peptide array binding signal intensity
DRIRMFIRFPKFLLE | 1

Target: ScMyo5
Assay: as above
How it was run: as §1

Binder | SPOT peptide array binding signal intensity
DRIRMFIRFPKFLLE | 1

Target: ScNbp2
Assay: as above
How it was run: as §1

Binder | SPOT peptide array binding signal intensity
DRIRMFIRFPKFLLE | 356

Target: ScPex13
Assay: as above
How it was run: as §1

Binder | SPOT peptide array binding signal intensity
DRIRMFIRFPKFLLE | 14.8

Target: ScRvs167
Assay: as above
How it was run: as §1

Binder | SPOT peptide array binding signal intensity
DRIRMFIRFPKFLLE | 22.7

Target: ScSho1
Assay: as above
How it was run: as §1

Binder | SPOT peptide array binding signal intensity
DRIRMFIRFPKFLLE | 870

Target: ScSla1-D1-D2
Assay: as above
How it was run: as §1

Binder | SPOT peptide array binding signal intensity
DRIRMFIRFPKFLLE | 48.5

Target: ScSla1-D3
Assay: as above
How it was run: as §1

Binder | SPOT peptide array binding signal intensity
DRIRMFIRFPKFLLE | 69

Target: SpAbp1-D1
Assay: as above
How it was run: as §1

Binder | SPOT peptide array binding signal intensity
DRIRMFIRFPKFLLE | 334

Target: SpBbc1
Assay: as above
How it was run: as §1

Binder | SPOT peptide array binding signal intensity
DRIRMFIRFPKFLLE | 2.5

Target: SpBzz1-D1
Assay: as above
How it was run: as §1

Binder | SPOT peptide array binding signal intensity
DRIRMFIRFPKFLLE | 103
